CD40 NFkB inh: CD40 pathway inhibition in BL2 cells; BL2 NF-kB luciferase reporter, CD40L-induced, 4 h; inhibition, % at 10 µM; hit rate 0.94% among 83,000; AID 1053188;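 active means mean inhibition of at least 50% with a set share of replicates also reaching that level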;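 further: 0% = neutral control wells and 100% = IKK inhibitor VII at 50 µM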
* marks the source's active call; other numbers are inactive results; ! = a repeat was not active; [ ] = another dose, or the depositor's remark. The full list was thinned out, with hits kept by preference.

For O=C(C[C@H]1C[C@H]2c3cc(NC(=O)NC4CCCC4)ccc3O[C@H]2[C@@H](CO)O1)NCc1cccnc1 the results were CD40 NFkB inh -2.0.
For Cc1noc(C)c1NC(=O)N(C)C[C@@H]1OCCCC[C@@H](C)Oc2ccc(NC(=O)Nc3ccc(C(F)(F)F)cc3)cc2C(=O)N([C@H](C)CO)C[C@H]1C the results were CD40 NFkB inh 60.1*[25 µM].
O=C(Nc1ccc(F)cc1)N1C[C@H]2[C@@H](c3ccccc31)[C@H](CO)N2Cc1ccccc1 was read as CD40 NFkB inh -3.1.
For O=C(C1CCCCC1)N1C[C@H]2[C@@H](c3ccccc31)[C@H](CO)N2C(=O)c1ccccc1 the results were CD40 NFkB inh 8.6.
Screening C[C@H]1CN([C@@H](C)CO)C(=O)c2ccccc2-c2ccccc2CO[C@H]1CN(C)Cc1cccc(C(F)(F)F)c1 returned CD40 NFkB inh 16.6[25 µM].
`CO[C@@H]1CN(C)C(=O)c2cc(NC(=O)C3CCCC3)ccc2OC[C@@H](C)N(C)C[C@@H]1C` gave CD40 NFkB inh 6.5.
`COc1ccc(S(=O)(=O)Nc2ccc3c(c2)C(=O)N([C@@H](C)CO)C[C@H](C)[C@@H](CN(C)C(=O)Nc2c(C)noc2C)OCCCC[C@H](C)O3)cc1` gave CD40 NFkB inh -7.8[25 µM].
Screening COc1ccc2c3c([nH]c2c1)[C@@H](CO)N(C(=O)c1ccccc1)CC31CN(C(=O)c2cccc(F)c2)C1 returned CD40 NFkB inh 12.3.
Screening Cc1noc(C)c1S(=O)(=O)Nc1ccc2c(c1)CC(=O)N([C@@H](C)CO)C[C@H](C)[C@@H](CN(C)C(=O)Nc1cccc3ccccc13)O2 returned CD40 NFkB inh 0.5[25 µM].
`N#C[C@@H]1[C@@H](c2ccc(C#CC3CCCCC3)cc2)[C@@H](CO)N1C(=O)Cc1ccccn1` gave CD40 NFkB inh 0.8.
`Cc1occc1-c1nc(-c2ccccn2)no1` gave CD40 NFkB inh -47.7.
C[C@H]1CN([C@@H](C)CO)C(=O)c2cc(NS(=O)(=O)c3ccccc3)ccc2O[C@@H]1CN(C)Cc1ccc(C(=O)O)cc1 was read as CD40 NFkB inh -1.0.
For C[C@@H]1CN([C@@H](C)CO)C(=O)CCCn2cc(nn2)CO[C@H]1CN(C)CC1CCCC1 the results were CD40 NFkB inh -6.4.
Screening c1ccc(OCCSc2nnc3sc4ccccc4n23)cc1 returned CD40 NFkB inh 86.7*.
`N#C[C@H]1[C@H](c2ccc(-c3cccnc3)cc2)[C@@H](CO)N1C(=O)C1CC1` gave CD40 NFkB inh -11.5.
For C[C@@H]1CN([C@@H](C)CO)C(=O)c2ccccc2-c2ccccc2CO[C@@H]1CN(C)Cc1ccccc1 the results were CD40 NFkB inh 15.0.
Screening COc1cc(OC)c(OC)cc1/C=C/c1ccnc2ccccc12 returned CD40 NFkB inh -1.0.
For COc1ccccc1CN1[C@@H](CO)[C@@H]2c3ccccc3N(C(=O)c3ccc(F)cc3)C[C@@H]21 the results were CD40 NFkB inh -7.1[25 µM].
CCOC(=O)c1nc(S(C)(=O)=O)ncc1Cl was read as CD40 NFkB inh 108.0*.
`Cc1noc(C)c1NC(=O)N(C)C[C@@H]1OCCCC[C@H](C)Oc2ccc(NC(=O)Nc3ccc(C(F)(F)F)cc3)cc2C(=O)N([C@H](C)CO)C[C@@H]1C` gave CD40 NFkB inh 28.4[25 µM].
Screening Cc1cnc2c(N)cc(C)c(C)c2c1 returned CD40 NFkB inh 90.2*.
COC1=CC(=O)c2c(ccc3ncnc(N)c23)C1=O was read as CD40 NFkB inh 102.6*.
For O=C(C[C@@H]1CC[C@@H](NC(=O)c2ccc(F)cc2)[C@@H](CO)O1)NCCc1ccccc1 the results were CD40 NFkB inh -1.4[25 µM].
For CN1C(=O)c2cc(NC(=O)c3cccc(F)c3)ccc2OC[C@H]2O[C@@H](CC(=O)NCC3CC3)CC[C@@H]21 the results were CD40 NFkB inh 6.2.
Screening COc1cccc(NC(=O)N2CC(=O)N3[C@H](C2)[C@H](c2ccc(C#CCC4CCCC4)cc2)[C@@H]3CO)c1 returned CD40 NFkB inh 12.9[25 µM].
Screening CC(=O)Nc1ccc(Br)c(Cl)c1 returned CD40 NFkB inh 3.0.
Screening O=C(c1ccc(F)cc1)N(CC1CCC1)C[C@@H]1N[C@H](CO)[C@@H]1c1ccccc1 returned CD40 NFkB inh 7.2[25 µM].
For C/C=C/c1ccc([C@@H]2[C@@H](CO)N(C(=O)C3CC3)[C@H]2CN(C)C(=O)CC2CC2)cc1 the results were CD40 NFkB inh 7.8.
Screening COc1c(C(=O)Nc2ccc(Cc3ccncc3)cc2)ccc2ccccc12 returned CD40 NFkB inh -24.7.
Screening Oc1ccc(/C(Cc2ccc3ccccc3n2)=N\Nc2ccccc2)c(O)c1 returned CD40 NFkB inh -39.4.
Screening C[C@@H]1CN([C@@H](C)CO)C(=O)c2cc(NC(=O)Nc3cccc4ccccc34)ccc2O[C@H]1CN(C)S(=O)(=O)c1ccccc1 returned CD40 NFkB inh -10.3.
`N#C[C@@H]1[C@H](c2ccc(C#CC3CCCC3)cc2)[C@@H](CO)N1C(=O)c1cccc(F)c1` gave CD40 NFkB inh 65.6*.
For COc1cc(/C=N/n2cnnc2)ccc1OCC(=O)N1CCOCC1 the results were CD40 NFkB inh 6.4.
For O=C(Cc1ccccc1)NC[C@H]1N[C@H](CO)[C@@H]1c1ccc(-c2ccccc2)cc1 the results were CD40 NFkB inh -5.4[25 µM].
`COc1ccccc1S(=O)(=O)N[C@H]1CC[C@@H](CCNC(=O)C2CCCC2)O[C@@H]1CO` gave CD40 NFkB inh -6.9.
`O=C(C[C@@H]1CC[C@@H]2[C@H](COC[C@H](O)CN2C(=O)Nc2ccc(F)cc2)O1)NC1CCC1` gave CD40 NFkB inh -4.1[25 µM].
For COCC#Cc1ccc([C@@H]2[C@H](CO)N3C(=O)CN(C(=O)C4CCCCC4)C[C@@H]23)cc1 the results were CD40 NFkB inh -24.3[25 µM].
`CSCCC(NC(=O)OC(C)(C)C)C(=O)Oc1ccc2c(=O)c(-c3ccc4c(c3)OCCO4)coc2c1` (centres undefined) gave CD40 NFkB inh -3.3.
For O=C(Nc1ccc(F)cc1)N1CCCCN2[C@@H](CO)[C@@H](c3ccc(C#Cc4ccccc4)cc3)[C@@H]2C1 the results were CD40 NFkB inh 62.6*.
Screening O=CNc1cc(-c2ccccc2)cn2c(-c3ccc(F)c(Cl)c3)cnc12 returned CD40 NFkB inh -23.1.
`O=C(Nc1ccccc1Cl)N1[C@@H]2CNC[C@H]1C2c1ccc(/C=C/c2ccccc2)cc1` (some centres undefined) gave CD40 NFkB inh 57.7*!.
For COc1ccc(OCCOCCN2CCOCC2)cc1 the results were CD40 NFkB inh 16.5.
`CCCNC(=O)N[C@@H]1C=C[C@H](CC(=O)N2CCN(C)CC2)O[C@@H]1CO` gave CD40 NFkB inh -4.9[25 µM].
C[C@@H]1CN([C@@H](C)CO)C(=O)Cc2cc(NS(=O)(=O)c3ccc(F)cc3)ccc2O[C@H]1CN(C)Cc1ccncc1 was read as CD40 NFkB inh 6.9[25 µM].
Screening CN1[C@@H]2c3ccc(-c4cccnc4)c(=O)n3C[C@@H]2[C@@H](CO)[C@@H]1C(=O)NCC1CCCCC1 returned CD40 NFkB inh -1.2[25 µM].
`O=C(O)c1cc2ccccc2c2c1C(=O)c1ccccc1-2` gave CD40 NFkB inh 6.8.
For CC(=NNC(=S)N1CCN(C2CCCCCC2)CC1)c1ccccn1 the results were CD40 NFkB inh 51.5*.
`O=C(CSC1=NCCS1)N1N=C(c2cccs2)CC1c1ccc(F)cc1` (centres undefined) gave CD40 NFkB inh 8.5.
N#C[C@H]1[C@H](c2ccc(C#CC3CCCC3)cc2)[C@H](CO)N1C(=O)Nc1ccc(F)cc1 was read as CD40 NFkB inh 10.2.
Screening COc1ccc2oc(-c3ccncc3)cc(=O)c2c1 returned CD40 NFkB inh -48.8.
`O=C(Nc1ccccc1)N1CC(=O)N2[C@H](CO)[C@@H](c3ccc(C#CC4CCCCC4)cc3)[C@H]2C1` gave CD40 NFkB inh 54.1*[25 µM].
For Cc1ccc(-c2nn3c(C)nnc3c3ccccc23)cc1S(=O)(=O)NCc1ccccc1 the results were CD40 NFkB inh 43.5*.
Screening O=C(C[C@H]1C[C@H]2c3cc(NS(=O)(=O)c4ccccc4)ccc3O[C@H]2[C@H](CO)O1)NC1CCCCC1 returned CD40 NFkB inh 1.7.
Screening C[C@H]1CN([C@@H](C)CO)C(=O)c2ccccc2-c2ccccc2CO[C@H]1CN(C)Cc1ccc(O)cc1 returned CD40 NFkB inh -4.2.
For CC(C)C#Cc1ccc([C@@H]2[C@@H](CO)N3C(=O)CN(C(=O)Cc4ccccc4)C[C@H]23)cc1 the results were CD40 NFkB inh 7.0[25 µM].
